Data as given in PubChem BioAssay (NCATS).
Where “and” joins values, the source holds several entries; their conditions need not be identical. Equal values may be shown once. Results filed as inconclusive are left out. Where a structure was tested more than once in an assay, its records may differ in their call. Calls of active or inactive are those of the source. Unless noted, calls come from the whole dose curve; as a rule, active = well fitted curve in the direction sought with a large enough effect; inconclusive = small, poorly fitted or top-dose-only effect, or another doubt; inactive = no such curve, though single readings can be large; an effect the other way counts as inactive or inconclusive.

Columns and labels:
[1] = test system: MKL-2; assay: qHTS assay to identify novel small-molecules to repurpose for Merkel cell carcinoma treatment (AID 1296009); conditions: MCC and control cell lines, CellTiter-Glo viability, 72 h; series mostly up to 46 µM; note: nearly all actives have a fitted effect of over 60% in size; note: potency is the fitted concentration of half-maximal effect
Procedure, shortened: (§1)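 Luminescence from CellTiter-Glo, read 10 min after addition at room temperature, reported viability following a 72 hr, 37 degree celsius treatment with NPC or MIPE compounds in titration; values normalized to plate controls.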

[2] = test system: UISO; assay: as above; conditions: MCC and control cell lines, CellTiter-Glo viability, 72 h; series mostly up to 46 µM
Procedure, shortened: as §1

[3] = test system: WaGa; assay: as above; conditions: MCC and control cell lines, CellTiter-Glo viability, 72 h; series mostly up to 46 µM
Procedure, shortened: as §1

[4] = test system: C33A; assay: Primary qHTS to identify gynecologic anti-cancer compounds using libraries of approved drugs and bioactive compounds (AID 1345084); conditions: Gynecologic cancer cell panel viability, ATPlite luminescence, 48 h; series mostly up to 57.5 µM; note: nearly all actives have a fitted effect of over 55% in size; note: potency is the fitted concentration of half-maximal effect
Procedure, shortened: (§2)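 Cells, 1,000 per well, plated 16 h, then exposed 48 h at 37 C to compounds. Viability by ATPlite luminescence after 15 min at room temperature.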

[5] = test system: CASKI; assay: as above; conditions: Gynecologic cancer cell panel viability, ATPlite luminescence, 48 h; series mostly up to 57.5 µM
Procedure, shortened: as §2

[6] = test system: Es-2; assay: as above; conditions: Gynecologic cancer cell panel viability, ATPlite luminescence, 48 h; series mostly up to 57.5 µM
Procedure, shortened: as §2

[7] = test system: HeLa; assay: as above; conditions: Gynecologic cancer cell panel viability, ATPlite luminescence, 48 h; series mostly up to 57.5 µM
Procedure, shortened: as §2

[8] = test system: Hek293T; assay: as above; conditions: Gynecologic cancer cell panel viability, ATPlite luminescence, 48 h, control line for the selectivity index; series mostly up to 57.5 µM
Procedure, shortened: as §2

[9] = test system: JEG-3; assay: as above; conditions: Gynecologic cancer cell panel viability, ATPlite luminescence, 48 h; series mostly up to 57.5 µM
Procedure, shortened: as §2

[10] = test system: OV90; assay: as above; conditions: Gynecologic cancer cell panel viability, ATPlite luminescence, 48 h; series mostly up to 57.5 µM
Procedure, shortened: as §2

[11] = test system: PA-1; assay: as above; conditions: Gynecologic cancer cell panel viability, ATPlite luminescence, 48 h; series mostly up to 57.5 µM
Procedure, shortened: as §2

[12] = test system: SKOV3; assay: as above; conditions: Gynecologic cancer cell panel viability, ATPlite luminescence, 48 h; series mostly up to 57.5 µM
Procedure, shortened: as §2

[13] = test system: Tov-21-G; assay: as above; conditions: Gynecologic cancer cell panel viability, ATPlite luminescence, 48 h; series mostly up to 57.5 µM
Procedure, shortened: as §2

[14] = test system: Tov112D; assay: as above; conditions: Gynecologic cancer cell panel viability, ATPlite luminescence, 48 h; series mostly up to 57.5 µM
Procedure, shortened: as §2

[15] = Drug repurposing screens with cells derived from glioblastoma tumor samples (AID 1345199); conditions: GBM patient neurospheres viability, ATP luminescence, 48 h; note: nearly all actives have a fitted effect of over 40% in size; note: potency is the fitted concentration of half-maximal effect; for activity, negative = cell killing: % is set by controls: 0 for no effect and ±100 for the full control effect
Procedure, shortened: (§3)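 Primary testing used CD133+ neurospheres from four GBM patients, seven concentrations, 48 h exposure and ATP-based viability; confirmation added three slower-growing patient lines.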

[16] = test system: astro; assay: as above; conditions: viability, ATP luminescence, 48 h; series mostly up to 45.9 µM
Procedure, shortened: as §3

[17] = qHTS assay to identify inhibitors of the type 1 interferon - major histocompatibility complex class I in skeletal muscle: Counter screen cell viability and HiBit confirmation (AID 1347412); conditions: iHSKM muscle cells + IFN-b, HiBiT or CellTiter-Glo, 24 h; HiBiT; note: potency is the fitted concentration of half-maximal effect; nearly all actives have a fitted effect of over 60% in size
Procedure, shortened: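 After 24 h with human IFN-beta (4 ng/ml) and compound titrations (top 46 uM final, 1:3, 12 points), HLA-B HiBit myoblasts were lysed for either Nano-Glo HiBiT luminescence or CellTiter Glo viability on paired plates.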

[18] = molecular target: Nuclear receptor subfamily 1 group I member 2 (Rattus norvegicus) (UniProt Q9R1A7); assay: qHTS assay for small molecule activators of the rat pregnane X receptor (rPXR) signaling pathway (AID 651751; call rule not given here; note: 0% is about no effect); conditions: rPXR reporter cells, luciferase (One-Glo), 24 h
[19] = test system: CAOV3; assay: Primary qHTS to identify gynecologic anti-cancer compounds using libraries of approved drugs and bioactive compounds (AID 1345084); conditions: Gynecologic cancer cell panel viability, ATPlite luminescence, 48 h; series mostly up to 57.5 µM; note: nearly all actives have a fitted effect of over 55% in size; note: potency is the fitted concentration of half-maximal effect
Procedure, shortened: as §2

[20] = at 21.2 µM (top of the series), tumour line B
[21] = at 21.2 µM (top of the series), tumour line D
[22] = at 45.9 µM (top of the series), tumour line B
[23] = at 45.9 µM (top of the series), tumour line D

Chain of Nuclear receptor subfamily 1 group I member 2 (Rattus norvegicus) (Q9R1A7 whole entry, looked up): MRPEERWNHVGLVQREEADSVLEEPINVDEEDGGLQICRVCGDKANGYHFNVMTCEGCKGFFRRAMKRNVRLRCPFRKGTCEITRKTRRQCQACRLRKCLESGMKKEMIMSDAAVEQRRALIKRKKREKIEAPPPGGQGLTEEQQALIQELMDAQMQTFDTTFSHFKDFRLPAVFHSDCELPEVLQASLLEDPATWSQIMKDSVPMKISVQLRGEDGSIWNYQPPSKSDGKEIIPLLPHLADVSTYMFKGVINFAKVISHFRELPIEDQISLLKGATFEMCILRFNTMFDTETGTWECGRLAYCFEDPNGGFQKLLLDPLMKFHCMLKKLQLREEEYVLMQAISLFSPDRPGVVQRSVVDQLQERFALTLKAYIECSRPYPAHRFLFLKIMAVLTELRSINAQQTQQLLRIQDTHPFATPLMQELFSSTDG

OC(c1ccccc1)(c1ccccc1)C1CCNCC1
inactive: Potency [1] | Potency [2] | Potency [3] | Potency [4] | Potency [5] | Potency [6] | Potency [7] | Potency [8] | Potency [9] | Potency [10] | Potency [11] | Potency [12] | Potency [13] | Potency [14] | activity, negative = cell killing [15, 20] -16.1% | activity, negative = cell killing [15, 21] -0.163% | Potency [16]

Cc1c(Cl)c(=O)oc2cc(OP(=O)(OCCCl)OCCCl)ccc12
inactive: Potency [1] | Potency [2] | Potency [3] | Potency [4] | Potency [5] | Potency [6] | Potency [7] | Potency [8] | Potency [9] | Potency [11] | Potency [12] | Potency [13] | Potency [14] | activity, negative = cell killing [15, 22] -10.4% | activity, negative = cell killing [15, 23] -23.1% | Potency [16]

CC(C)=C[C@@H]1[C@@H](C(=O)OCc2coc(Cc3ccccc3)c2)C1(C)C
inactive: Potency [1] | Potency [2] | Potency [4] | Potency [5] | Potency [6] | Potency [7] | Potency [8] | Potency [9] | Potency [10] | Potency [11] | Potency [12] | Potency [13] | Potency [14] | activity, negative = cell killing [15, 22] -21% | activity, negative = cell killing [15, 23] -13.8% | Potency [16]

C[C@@H]1O[C@@H](O[C@@H]2C=C3CC[C@@H]4[C@H](CC[C@]5(C)[C@@H](c6ccc(=O)oc6)CC[C@]45O)[C@@]3(C)CC2)[C@H](O)[C@H](O)[C@H]1O
active: Potency [1] 0.0084 µM | Potency [2] 0.0038 µM | Potency [3] 0.0027 µM | Potency [16] 28.2 nM | Potency [17] 0.0125 µM
inactive: Potency [9]

CC[n+]1c(-c2ccccc2)c2cc(N)ccc2c2ccc(N)cc21
inactive: max response [18] -4.84%
active: Potency [1] 0.944 µM | Potency [2] 7.5 µM | Potency [3] 0.75 µM | Potency [4] 1.12 µM | Potency [5] 20 µM | Potency [10] 14.1 µM | Potency [11] 1.26 µM | Potency [13] 15.8 µM | Potency [14] 1.41 µM | Potency [16] 8.91 µM and 12.6 µM

COc1ccc2c3c1O[C@H]1[C@@H](O)C=C[C@H]4[C@@H](C2)N(C)CC[C@@]341
inactive: activity, negative = cell killing ([15]; at 91.6 µM (top of the series), tumour line B) -11% | activity, negative = cell killing ([15]; at 91.6 µM (top of the series), tumour line D) -4.9% | Potency [16]
active: Potency [1] 2.12 µM | Potency [2] 15 µM | Potency [3] 5.34 µM | Potency [5] 31.6 µM | Potency ([15]; tumour line A) 44.7 µM

Clc1ccc(CSC(Cn2ccnc2)c2ccc(Cl)cc2Cl)cc1 (stereo not given)
inactive: Potency [5] | Potency [6] | Potency [7] | Potency [9] | Potency [11] | Potency [13] | Potency [14]
active: Potency [1] 13.3 µM | Potency [2] 26.6 µM | Potency ([15]; tumour line A) 2.24 µM

COc1ccc(CN2CCNCC2)c(OC)c1OC
inactive: Potency [1] | Potency [2] | Potency [3] | Potency [4] | Potency [5] | Potency [6] | Potency [7] | Potency [8] | Potency [9] | Potency [10] | Potency [11] | Potency [12] | Potency [13] | Potency [14] | activity, negative = cell killing [15, 20] -2.66% | activity, negative = cell killing [15, 21] -1.27% | Potency [16]

CC[C@H](O)C(C[C@H](C)N(C)C)(c1ccccc1)c1ccccc1
active: Potency ([15]; tumour line A) 44.7 µM | Potency ([15]; tumour line D) 70.8 µM
inactive: Potency [4] | Potency [6] | Potency [7] | Potency [8] | Potency [9] | Potency [11] | Potency [13] | activity, negative = cell killing ([15]; at 108 µM (top of the series), tumour line B) -29.7%

C[C@]12C=CC(=O)C=C1CC[C@@H]1[C@@H]2CC[C@@]2(C)[C@H]1CC[C@]2(C)O
inactive: Potency [1] | Potency [4] | Potency [5] | Potency [6] | Potency [7] | Potency [8] | Potency [9] | Potency [10] | Potency [11] | Potency [12] | Potency [13] | Potency [14] | activity, negative = cell killing [15, 22] -4.86% | activity, negative = cell killing [15, 23] -22.4%

Clc1ccc(CO/N=C(\Cn2ccnc2)c2ccc(Cl)cc2Cl)c(Cl)c1
inactive: Potency [4] | Potency [19] | Potency [5] | Potency [6] | Potency [7] | Potency [8] | Potency [9] | Potency [12] | Potency [13] | Potency [14]
active: Potency ([15]; tumour line A) 2.82 µM | Potency ([15]; tumour line D) 11.2 µM

CCC1(c2cnc[nH]2)Cc2ccccc2C1
inactive: activity, negative = cell killing [15, 23] -24.8% | Potency [16]

CC(=O)OC1(c2ccccc2)CCN(CCc2ccccc2)CC1
active: Potency [2] 24.8 µM
inactive: Potency [4] | Potency [6] | Potency [7] | Potency [8] | Potency [9] | Potency [11] | Potency [13] | Potency [14] | Potency [16]

O=C(O)CCCCCCNC1c2ccccc2CCc2ccccc21
inactive: Potency [1] | Potency [3] | Potency [4] | Potency [19] | Potency [5] | Potency [6] | Potency [7] | Potency [8] | Potency [9] | Potency [10] | Potency [11] | Potency [13] | Potency [14] | activity, negative = cell killing [15, 22] 2.2% | activity, negative = cell killing [15, 23] -6.72% | Potency [16]

Clc1ccc(C(OCCN2CCCCC2)c2ccccc2)cc1 (stereo not given)
active: Potency ([15]; tumour line A) 3.55 µM | Potency ([15]; tumour line B) 10 µM | Potency ([15]; tumour line D) 7.08 µM
inactive: Potency [1] | Potency [4] | Potency [5] | Potency [6] | Potency [7] | Potency [8] | Potency [9] | Potency [13] | Potency [14] | Potency [16]

CC1COC2(c3ccccc3Cl)c3cc(Cl)ccc3NC(=O)CN12 (stereo not given)
inactive: Potency [2] | Potency [4] | Potency [19] | Potency [5] | Potency [6] | Potency [7] | Potency [8] | Potency [9] | Potency [11] | Potency [12] | Potency [13] | Potency [14]
